Source: PubChem BioAssay
AHR act: activators of human aryl hydrocarbon receptor | P35869 | AHR-responsive luciferase reporter cells, luminescence | activation, % at 5 µM | 320,000 tested, 2.5% active | AID 2796; in the data active means activation above about 47%;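 further: 0% = vehicle wells and 100% = reference agonist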
A3G deaminase: inhibitors of human APOBEC3G DNA deaminase. recombinant A3G, ssDNA deamination FAM/TAMRA fluorescence. 330,000 tested, 0.28% active. inhibition, % at 20 µM. AID 493012;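 active means inhibition of at least 40% at 20 µM, with no more than 30% in the related APOBEC3A deaminase screen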;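 further: plate controls were DMSO wells with A3G for no effect and wells lacking A3G enzyme for full effect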
NTR1 agonist: NTR1 (human) agonism. activation, % at 20 µM. 330,000 tested, 0.17% active. P30989. NTR1-U2OS beta-arrestin-GFP spot imaging, agonist mode;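 active means activation at or above 40% of the spot to cytoplasm intensity ratio, with at least 20 cells analyzed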;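 further: 0% = DMSO without peptide and 100% = 100 nM NTR1 peptide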
Target sequence (P30989 whole entry, looked up): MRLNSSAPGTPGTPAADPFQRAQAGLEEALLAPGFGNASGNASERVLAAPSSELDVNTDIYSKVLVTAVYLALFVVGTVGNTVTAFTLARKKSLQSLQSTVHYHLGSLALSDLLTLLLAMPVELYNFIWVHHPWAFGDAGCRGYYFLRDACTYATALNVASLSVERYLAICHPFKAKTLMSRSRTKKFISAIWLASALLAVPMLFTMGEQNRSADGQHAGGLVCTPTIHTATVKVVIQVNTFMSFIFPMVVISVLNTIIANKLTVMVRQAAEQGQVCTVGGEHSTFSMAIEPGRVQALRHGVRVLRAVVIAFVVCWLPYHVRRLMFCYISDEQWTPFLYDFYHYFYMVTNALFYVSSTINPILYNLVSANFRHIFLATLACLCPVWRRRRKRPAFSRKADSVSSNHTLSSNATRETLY
APOBEC3A inh: human APOBEC3A DNA deaminase inhibition; recombinant A3A, FAM/TAMRA ssDNA deamination fluorescence; inhibition, % at 20 µM; 330,000 tested, 0.41% active; AID 493011;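 active means at least 40% inhibition at 20 µM here, with at most 30% in a related deaminase screen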;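 further: plate controls were A3A with DMSO for no effect and wells lacking A3A enzyme for full effect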
Target sequence (P31941 whole entry, looked up): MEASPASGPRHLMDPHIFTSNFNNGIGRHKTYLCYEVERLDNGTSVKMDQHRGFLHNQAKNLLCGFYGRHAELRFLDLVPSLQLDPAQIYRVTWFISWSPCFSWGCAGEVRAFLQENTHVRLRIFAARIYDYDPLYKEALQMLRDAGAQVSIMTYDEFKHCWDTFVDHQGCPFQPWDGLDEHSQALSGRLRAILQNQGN
An asterisk follows results filed as active; x = not tested or not shown. An excerpt weighted towards active compounds, which were near 3.2% of everything screened.

SMILES	AHR act	A3G deaminase	NTR1 agonist	APOBEC3A inh
CC(/C=C/c1ccccc1)=N/NC(=O)c1nc2nc(C)cc(C)n2n1	5.1	-5.4	2.1	-5.4
CC1CCc2sc(C(=O)N3CCN(c4ncccn4)CC3)cc2C1 (stereo not drawn)	3.8	-0.7	0.4	-0.1
COc1ccc2cc(C(=O)N3CCc4ccccc43)[nH]c2c1	82.4*	-1.8	6.8	2.9
COc1cc2c3nnc(-c4ccc(F)cc4)c-3cn(Cc3ccc(F)cc3)c2cc1OC	12.0	-4.2	84.1*	-4.5
O=C1N=c2ccc(Br)cc2=C1c1sc(=O)[nH]c1O	63.9*	-4.0	-1.2	1.2
O=C(CSc1ccc(-c2cccnc2)nn1)Nc1ccccc1C(F)(F)F	13.8	1.6	-0.7	-1.6
CCOC(=O)N1CCN(S(=O)(=O)c2cc([N+](=O)[O-])c(C)cc2C)CC1	-1.0	-5.8	-0.9	-3.8
COc1ccc2sc(-c3ccc(SC)cc3)c(/C=C/c3ccc(OC)c(OC)c3)c2c1	49.5*	-7.3	3.9	-2.6
O=[N+]([O-])c1ccccc1/C=N/Nc1nc(N2CCCC2)nc(N2CCCC2)n1	51.2*	10.1	1.1	5.0
Cc1cc2c(ncn2Cc2ccccc2)c(N)c1C	25.6	-6.9	-0.9	0.0
Cc1ccc(C)c(N=Nc2nc3ccccc3n2C)c1	62.0*	4.1	3.6	2.2
Cc1ccccc1Cn1ccc(NC(=O)CCSc2nc(-c3ccco3)cc(C(F)(F)F)n2)n1	2.3	-5.0	3.3	-1.5
COc1ccc(-c2sc3ccccc3c2/C=C/c2ccc(N)cc2)cc1	53.6*	-3.8	12.2	-0.1
O=C(COC(=O)CNC(=O)c1ccc(Cl)cc1)Nc1cccc(S(=O)(=O)N2CCCC2)c1	-0.6	-3.5	-0.4	-7.6
CN(C)C(CNC(=O)c1cc(S(=O)(=O)N2CCOCC2)ccc1F)c1cccs1 (stereo not drawn)	-0.1	-5.4	-0.6	-5.6
CCCc1cc(-c2nc(-c3ccc(Br)cc3)cs2)ccn1	47.2*	-7.2	3.2	-1.6
O=C(OCc1nnc(-c2cccs2)o1)C1=NN(c2ccccc2)C(=O)CC1	10.6	5.1	-2.1	-2.6
Cc1nnc(SCC(=O)NC2CCCCC2)n1N	1.7	-4.1	-0.5	0.2
CC(C)NC(=O)C(c1ccc(F)cc1)N(Cc1ccco1)C(=O)CCC(=O)Nc1ccccn1 (stereo not drawn)	-1.8	-7.4	2.4	-1.1
O=C(COc1cccc2cccnc12)N/N=C1\SCC(=O)N1Cc1ccccc1	52.4*	-8.5	-1.8	-5.6
O=C(CSc1nc2ccccc2[nH]1)Nc1nc(-c2cccc(Br)c2)cs1	64.5*	-9.3	30.4	-2.4
Cc1nc2n(n1)C(O)c1cc([N+](=O)[O-])ccc1S2 (stereo not drawn)	-0.9	-9.7	0.7	44.5*
Cn1cnnc1SCC(=O)NC1CCCC1	12.4	9.8	0.0	0.2
COc1ccc(CNc2nc3ccc(C)cc3s2)c(OC)c1OC	5.2	-1.8	0.5	-3.3
COc1cccc(-n2c(=O)c3ccccc3n3c(=S)[nH]nc23)c1	0.0	38.6	-0.3	-1.7
SMILES	AHR act	A3G deaminase	NTR1 agonist	APOBEC3A inh
O=C(N/N=C/c1ccco1)c1cc(-c2cccc(Br)c2)nc2ccccc12	49.6*	0.0	7.9	2.1
COc1ccc(NC(=O)N2CCCC(C(=O)NCCc3ccccc3)C2)cc1 (stereo not drawn)	2.8	-4.3	-0.9	-1.9
COc1cccc(C(=O)Nc2ccc3c(c2)n(C)c(=O)n3C)c1	47.7*	-5.4	2.1	-5.1
CCOc1ccccc1C(=O)NC(C)c1ccc(-n2ccnc2)cc1 (stereo not drawn)	64.7*	-3.8	-0.7	-0.7
Clc1ccc(CSc2cc3c(nn2)-c2ccccc2CC3)cc1	47.3*	-3.0	0.1	-4.1
COc1ccc(NC(=S)N/N=C/c2ccc(F)c(F)c2)cc1	114.4*	-6.3	3.8	1.4
O=C(CSc1ccc(-c2ccc3c(c2)OCO3)nn1)Nc1nccs1	16.9	-8.4	10.7	2.4
CCCCCCCC#Cc1ccccc1/C=N/S(=O)c1ccc(C)cc1 (stereo not drawn)	1.7	60.9*	-4.0	-5.5
COc1ccccc1N=Nc1ccc(O)c2ncccc12	50.8*	2.5	2.9	2.3
COc1ccc(/C=N/Nc2cc(N(C)C)nc(N(C)C)n2)cc1	48.7*	-7.1	8.6	-2.4
O=C(Nc1ccccc1Cl)c1ccccc1	-3.6	0.6	-0.8	1.8
O=c1[nH]c2cc3c(cc2cc1CN(CCCO)Cc1nnnn1Cc1ccc(F)cc1)OCO3	54.4*	12.9	1.7	-0.4
Cc1cc(=O)[nH]c(N/N=C/c2ccc(OC(=O)c3cccnc3)cc2)n1	2.6	-4.2	2.2	-4.8
CN(C)CCNC(=O)Cn1ccc2cc(S(=O)(=O)N3CCCCCC3)ccc21	-0.6	-3.2	0.2	-2.9
CCn1c2ccccc2c2cc(NC(=O)CSc3nnc(-c4ccccc4OC)n3N)ccc21	57.0*	-7.8	2.8	-3.6
O=C(CNC(=O)c1ccccc1Cl)N/N=C/c1ccc2c(c1)OCO2	10.2	0.0	1.1	-5.7
N#CC1=C(N)Nc2ncnn2C1c1ccccc1 (stereo not drawn)	4.2	-4.9	1.2	-3.0
Cc1cccc(NC(=O)CSCC(=O)N=c2sccn2C)c1	13.4	-7.2	-2.1	1.9
Cc1cc(C(=O)N/N=C/c2cn[nH]c2-c2ccccc2)cs1	96.0*	-11.3	1.5	-8.2
CCCCCNc1nc(NCCCO)c(C#N)c2c1CN(C)CC2	58.3*	2.0	-0.3	0.7
O=C(Nc1nnc(Cc2c[nH]c3ccccc23)s1)c1ccc(Cl)cc1Cl	23.5	-2.5	0.9	1.6
Cc1ccc2nc(SC(C)C(=O)N3CCOCC3)[nH]c2c1 (stereo not drawn)	49.7*	1.4	0.0	1.5
O=C(Nc1cccc(-c2nc3ccccc3s2)c1)C1=COCCO1	8.8	0.5	3.0	4.4
CN(C(=O)c1cccnc1)c1nnc(-c2ccccn2)s1	53.8*	1.9	-0.4	1.3
COc1ccc(C2Nc3ccccc3C(=O)N2Cc2ccco2)cc1CN1C(=O)c2ccccc2C1=O (stereo not drawn)	1.4	-0.8	-0.8	2.7
SMILES	AHR act	A3G deaminase	NTR1 agonist	APOBEC3A inh
c1ccc2c(c1)nc(Nc1ccc3c(c1)OCO3)c1nnnn12	120.0*	-2.0	1.3	2.0
CCOc1ccccc1NC(=O)Cn1nnc(C(=O)NCc2ccco2)c1N	63.8*	-0.1	0.0	7.1
O=C(O)CCCNc1c(C(=O)Nc2ccc(Cl)cc2)cc([N+](=O)[O-])cc1[N+](=O)[O-]	56.3*	-0.6	-0.5	-3.1
COc1ccc(-c2ccc3oc(-c4ccsc4)cc3c2)cc1	57.1*	-14.9	0.8	-7.3
S=c1[nH]nc(-c2ccco2)n1-c1ccccc1Cl	0.8	41.8*	-1.0	-1.2
CCN(CCn1cccn1)C(=O)C1CCC(=O)N(CCc2cccc(F)c2)C1 (stereo not drawn)	7.8	-8.0	1.5	-4.4
CC(Cc1c[nH]c2ccccc12)C(=O)NCc1ccco1 (stereo not drawn)	2.6	24.8	-0.5	0.6
CCN1C(=O)N(S(=O)(=O)c2ccc(C)cc2)[C@@H](c2ccccc2)C(C(=O)OC)=C1C	-0.3	4.3	3.9	4.3
O=c1c2ccccc2nc(-c2ccccc2)n1CCCn1ccnc1	56.1*	-5.7	-2.3	-3.6
COc1cccc(OCCn2cc(/C=N/NC(=O)c3ccncc3)c3ccccc32)c1	20.3	0.2	3.5	1.5
COc1ccc(Nc2nnc(-c3ccc(O)cc3)c3ccccc23)cc1	23.2	-8.5	-0.1	-4.3
O=C(N/N=C/c1cn[nH]c1-c1ccccc1)c1ccco1	65.4*	-2.4	-1.7	0.9
Cc1cc(C)c2c(=O)[nH]c(SCC(=O)c3ccc(F)c(C)c3)nc2n1	15.2	x	x	x
